Dicer inh – inhibitors of human Dicer processing of pre-microRNA. Q9UPY3. cat-ELCCA pre-miR-21 Dicer processing, chemiluminescence; hits give high values. z-score at 25 µM. actives 6% (n = 47,000). AID 1347074; in the data active means z-score above about 3, passing the limit was not always enough;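 further: plate controls were vehicle for no effect and no enzyme for full effect; higher signal means more uncleaved substrate so more Dicer inhibition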
* = called active by the depositor. Only a selection was taken, and hits are over-represented in it overall.

SMILES	Dicer inh
Cn1c(-c2ccccc2)cnc1NCc1cc(Cl)ccc1O	1.5
Cc1ccc(C(=O)/C=C2\SC(=O)C(=O)N2c2ccccc2)cc1	0.66
CCCC(=O)N(c1ccc2oc(=O)sc2c1)S(=O)(=O)c1ccc(F)cc1C	1.7
CCC1C(=O)C(C)(C)C(=O)OC1c1ccc(Cl)cc1 (centres undefined)	-0.59
Fc1ccc(C2CN3C(=N2)C=Cc2ccccc23)cc1 (centres undefined)	-0.46
c1csc(CNc2nc3ccccc3n2CCN2CCCCC2)c1	-0.42
CN(C)c1ccc(-c2nc3ccccc3c(=O)[nH]2)c(Cl)c1	-0.76
COCCNC(=O)c1cnn2c1NC(c1ccc(Br)cc1)CC2C(F)(F)F (centres undefined)	4.3*
CCOC(=O)C1C(c2ccc(Br)cc2)C(C(=O)OCC)C(O)(C(F)(F)F)NC1(O)C(F)(F)F (centres undefined)	1.5
CCOC(=O)c1sc(N2C(=O)c3oc4ccccc4c(=O)c3C2c2cccc(OCC)c2)nc1C (centres undefined)	0.16
COc1ccc(OC)c(S(=O)(=O)/N=C(\Nc2cc(C(F)(F)F)cc(C(F)(F)F)c2)SC)c1	0.4
CCOC(=O)N1CCc2c(sc3c2C(=O)NC(/C(C)=C/c2ccccc2)N3)C1 (centres undefined)	-6
O=C(CCc1ccccc1)N1CCC(c2ccccc2)C1 (centres undefined)	-1.4
Cc1cc(-c2ccccc2)cc(-c2ccccc2)[o+]1	0.56
ONC(=Nc1ccccc1F)c1cccnc1	-0.61
O=C(CCCC(=O)c1ccccc1)c1ccccc1	-2.2
Cc1c(CNC(=O)c2cnn3c2NC(c2ccc(Br)cc2)CC3C(F)(F)F)cnn1C (centres undefined)	0.01
CSc1nc(-c2ccco2)nn1C(C)=O	-4.5
COc1cc2ncnc(NC3CCCCC3)c2cc1OC	-0.29
Cc1nc(-c2ccccc2)c2c(=O)cc(-c3ccccc3)[nH]c2n1	1.8
CC1(C)C=Cc2cc(/C(N)=N/O)ccc2O1	0.53
CC1=C(C(=O)OCCc2ccccc2)C(c2cc3c(cc2Cl)OCO3)C2=C(CCCC2=O)N1 (centres undefined)	0.48
N#CC(=Nc1ccc(F)cc1)C1=C(O)c2ccccc2C1=O	0.82
Cn1c(=O)c2c(nc(NCCO)n2CCCc2ccccc2)n(C)c1=O	-0.3
CCCn1c(Cc2ccccc2)nc2ccccc21	0.88
SMILES	Dicer inh
COc1ccccc1N1CCN(C(=O)c2cc(C)on2)CC1	-0.05
CN(/N=C/Cc1nnnn1-c1ccc(Cl)cc1)c1ccccc1	-1.1
Cc1ccc2nc(-c3ccc(N)cc3)oc2c1	0.3
c1ccc2[nH]c(CCc3nc4ccccc4[nH]3)nc2c1	0.25
Cc1ccc(-c2nc3n(n2)C(=O)CC(c2ccc4c(c2)OCO4)S3)cc1 (centres undefined)	-0.11
O=S1(=O)N=C(Nc2ccccc2Br)c2ccccc21	1.7
COCCCNC(=S)N/N=C/c1ccc(O)cc1	-0.81
Cc1cc(C)nc(NS(=O)(=O)c2ccc(Nc3nc(-c4cccnc4)cs3)cc2)n1	-0.72
CC1=CC(C)C2COC(c3ccccc3O)C1C2C (centres undefined)	1.2
Cc1ccc(-c2c3c(=O)n(C)c(=O)n(C)c3c3c(-c4ccccc4)cc(C)nn23)cc1	-0.32
Fc1ccc(-c2nc3ncccc3o2)cc1	3.3*
Cc1nn2c(C(F)(F)F)cc(-c3cccnc3)nc2c1-c1ccc(Cl)cc1	-0.72
Cc1nc(N2CCN(c3cccc(Cl)c3)CC2)nc2c1C(=O)CC(c1ccco1)C2 (centres undefined)	3*
Cn1c(SCC(=O)Nc2ccccc2)nnc1SCC(=O)Nc1ccccc1	-0.03
N#C/C(=N\Nc1ccc(C(F)(F)F)cc1)C(=O)C1CC1	0.92
Cc1cccc(NC(=O)c2ccc(-c3ccccc3)s2)c1C(=O)O	2.3
CCOc1ccc(-c2cnc(NCc3cc(Cl)ccc3O)n2C)cc1	2.8
O=C(COC(=O)c1ccc(F)c(Cl)c1)c1ccc(Cl)cc1	0.91
c1csc(CNc2nc3ccccc3n2CCN2CCOCC2)c1	2.2
CCOC(=O)[C@H](CCCN=C(N)N)NC(=O)c1ccccc1	4.8*
CCOC(=O)c1c(N)n(-c2ccc3ccccc3c2)c2nc3ccccc3nc12	-2
Nc1ccc2nc(-c3ccccc3)[nH]c2c1	-3.4
O=C1Nc2ccccc2/C1=C/c1ccc2nsnc2c1	-0.73
Cc1c(C)c(C)c(S(=O)(=O)Oc2ccc(Cl)c(Cl)c2)c(C)c1C	0.31
CCc1ccnc(NC(=O)NS(=O)(=O)c2ccc(C)cc2)c1	5.1*
SMILES	Dicer inh
O=S(=O)(Nc1ccc(N2CCCCC2)cc1)c1cc(S(=O)(=O)c2ccccc2)cs1	5.3*
O=C(O)Cn1c2ccccc2c2nc3ccccc3nc21	-1.6
Cn1c(=O)c2c(nc(NCc3ccccc3)n2Cc2ccccc2)n(C)c1=O	1.2
Cc1onc(-c2c(Cl)cccc2Cl)c1NC(=O)N1CCCC1=O	0.95
CS(=O)(=O)c1sc(C#N)c2c1C(=O)CC(c1ccccc1)C2 (centres undefined)	5.7*
CN(C)CCN1CNc2c(c(=O)n(C)c(=O)n2C)C1	3.5*
COc1cc(OC)cc(-c2nc3n(n2)C(c2ccccc2)C2=C(CCCC2=O)N3)c1 (centres undefined)	2.4
O=C(Nc1ccccc1C(=O)NCC1CC1)Nc1c(Cl)cc(Cl)cc1Cl	2.3
Cc1ccc(N2C(=O)c3oc4ccccc4c(=O)c3C2c2ccc(O)cc2)nc1 (centres undefined)	4.4*
COC(=O)CS(=O)(=O)c1ccc(C(F)(F)F)cn1	3.4*
COC(=O)c1cc(OC)cc(OC)c1C1C(C#N)=C(C)NC2=C1C(=O)CC(C)(C)C2 (centres undefined)	0.81
O=C1CSC(=Nc2cccc(F)c2)N1Cc1ccccc1Cl	-0.35
COc1ccc(C2C3=C(CC(C)(C)CC3=O)Nc3cc4c(cc32)OCO4)cc1 (centres undefined)	6.2*
CCCCOC(=O)Nc1nc2ccc(S(C)(=O)=O)cc2s1	4.8*
O=C1c2cccc3c(Br)ccc(c23)C(=O)N1Cc1ccccc1	1.5
COc1cccc(NC(=O)Nc2ccc(C(F)(F)F)cn2)c1	-1.7
CCOC(=O)/C(C#N)=C/c1cccc(Cl)c1	-0.65
CSc1n[nH]c(C23CC4CC(CC(C4)C2)C3)n1	1
Cc1ccc(C(=O)CN2/C(=C(/O)c3ccccc3)C(=O)c3ccccc3S2(=O)=O)c(C)c1	-0.63
CCOc1cc(S(=O)(=O)Nc2ccccn2)ccc1Cl	0.95
COc1cc(CCC(C)NC(=O)Cc2ccccc2)ccc1OC(=O)Cc1ccccc1 (centres undefined)	-0.48
CC(=O)Nc1nc2ccc(Br)cc2s1	-3
COc1cc(C(=O)c2c(C)c(C)c(C)c(C)c2C)cc(OC)c1OC	-0.31
Cc1nn(-c2ccccc2)c(C)c1-c1ccccc1O	0.59
O=C(c1cc2ccccc2s1)N1CCOCC1	3.2*
SMILES	Dicer inh
CCCCNC1=CC(=O)CC(C)(C)C1	1.8
COC(=O)c1sc(=S)sc1C(=O)OC	3.8*
Cc1cc2n(n1)C(c1cccs1)Nc1c(C)cccc1-2 (centres undefined)	1.4
CCc1nn2c(N)c(C#N)cnc2c1-c1ccc(OC)cc1	0.77
O=c1nc(-c2ccccc2)c2ccccc2[nH]1	6.6
Cc1cn(C(=O)c2snnc2C)nc1-c1cccs1	-0.7
